# High-throughput results from PubChem.
# mHTT-CaM PPI inh: mutant huntingtin-calmodulin interaction inhibitors – biochemical, AlphaScreen, primary screen. P42858. inhibition, % at 15 µM. 190,000 tested, 3.6% active. AID 1671202, 2021. AlphaScreen His-mHTT/GST-CaM binding, luminescence;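 also: 0% = both proteins with DMSO and 100% = one protein alone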
# Pf apPOL block: Pf-apPOL inhibitors, biochemical, fluorescence; inhibition, % at 10 µM; Recombinant Pf-apPOL, molecular beacon fluorescence, 1.5 h; Plasmodium falciparum apicoplast DNA polymerase (apPOL); 210,000 tested, 0.25% active; AID 1794808, 2022
# Starred values were filed as active, the others as inactive; x = not tested or not shown. This excerpt belongs to a sample that is enriched for hits. Rule as the data show it: active = inhibition above about 50%; inactive = the rest.
SMILES,mHTT-CaM PPI inh,Pf apPOL block
O=C1C(=O)N(Cc2ccc(Br)cc2)c2ccc([N+](=O)[O-])cc21,24,2
CN1CCN(C2=NC(=O)/C(=C/c3ccccc3)S2)CC1,2,-7
O=C1c2cccnc2C(=O)N1c1ccc(N2C(=O)c3cccnc3C2=O)c(Cl)c1,63*,0
Cc1ccc(CCNS(=O)(=O)c2ccc3[nH]c4c(c3c2)CCCC4)cc1,85*,0
COc1cccc(C2=NC(C)(CC(C)C)NC(c3ccccc3O)C2)c1 (stereo unspecified),98*,-1
O=C(OCc1ccccc1)C1C2C=CC3(CN(c4ccc(Cl)cc4)C(=O)C13)O2 (stereo unspecified),80*,-2
CC(C)NC(=O)c1cnn2c3c(cnc12)CCCCCC3,0,0
Cn1nc(C(=O)NCc2ccccc2)c2c1CCN(C(=O)c1ccccc1Cl)C2,34,-10
CC1(C)CN(CC(=O)N2CCCC2)c2ccc(S(=O)(=O)N3CCCCC3)cc21,-5,-1
O=C(c1ccco1)N1CCCC1c1ccccc1Cl (stereo unspecified),-3,3
Clc1ccccc1C1CC(c2ccco2)=Nc2ccccc2S1 (stereo unspecified),51*,-2
COc1ccc(C=C2Oc3c(ccc4c3CN(Cc3ccncc3)CO4)C2=O)cc1,58*,-22
O=C(c1nccc2ccccc12)N1CCc2nc3cc(-c4ccccc4)[nH]n3c(=O)c2C1,56*,0
COc1ccc(C2CC3(O)CC(C#N)(C(=O)N3)C2(C#N)C#N)cc1 (stereo unspecified),2,-2
O=c1oc(-c2ccccc2Cl)nc2c1cnn2-c1ccccc1,90*,-3
O=C(Cn1cnc([N+](=O)[O-])n1)Nc1cc(Oc2ccccc2)cc([N+](=O)[O-])c1,33,-3
COC(=O)c1ccccc1NC(=O)C1CC(c2ccccc2OC)=NO1 (stereo unspecified),-12,-5
CC(C)Cn1c(CC2CCN(S(=O)(=O)Cc3cccc(F)c3)C2)nc2cccnc21 (stereo unspecified),9,-1
COc1ccc(/C=C2\SC(N3CCCCCC3)=NC2=O)cc1,5,-10
COc1cccc(NC(=O)Nc2nc3ccc4sc(C)nc4c3s2)c1,1,-5
O=C1/C(=C/c2cccnc2)CC/C1=C\c1cccnc1,4,1
COc1ccc(-n2nc(C(C)(C)C)cc2NC(=O)C2CCC2)cc1,1,-5
c1coc(CNc2ccc3c(c2)OCO3)c1,71*,2
COc1cccc(CSc2nc(CC(=O)NCCc3c[nH]c4ccccc34)cc(=O)[nH]2)c1,9,-2
Cc1ccc2c(=O)c(C(=O)N3CCCC3)cn(CC(=O)NCc3ccc4c(c3)OCO4)c2n1,-1,-2
SMILES,mHTT-CaM PPI inh,Pf apPOL block
Cc1nnc(NC(=O)C2CC(=O)N(CCc3c[nH]c4ccc(Cl)cc34)C2)s1 (stereo unspecified),12,0
COc1ccc(-c2cnc(-c3c(O)c(C)nc4ccccc34)o2)cc1,60*,-1
CC1CCc2nn(CC(=O)Nc3ccc(Br)cc3F)cc2C1 (stereo unspecified),-1,-2
Cn1c(COc2ccccc2)nn(CN2CCC3(CC2)OCCO3)c1=S,-8,x
CCCc1[nH]nc(-c2ccccc2)c1NC(=O)C1CC1,13,-6
CCN(CC)CCC(c1cc(OC)c(OC)c(OC)c1)c1c(OC)cc(OC)c2c(C)cc(=O)oc12 (stereo unspecified),16,-13
COc1ccccc1CC(=O)N1CCCN(c2ncccc2-c2nc(C3CC3)no2)CC1,-5,-6
O=c1[nH]c2ccc(N=Cc3cc(Br)cc(Br)c3O)cc2[nH]1,61*,-8
Cc1ccc2c(Nc3ccc(Cl)c(F)c3)c(C(=O)N3CCSCC3)cnc2n1,4,-1
CC(C)N1C(=O)c2cccnc2Sc2cc(NC(=O)c3cccc(F)c3)ccc21,-3,-5
CCN(CC)C(=O)C(NC(=O)c1ccc([N+](=O)[O-])cc1)C12CC3CC(CC(C3)C1)C2 (stereo unspecified),1,-8
C[C@H]1[C@@H]2C[C@H]([C@H]3CCCCN31)[C@H](OC(=O)Nc1ccc(C(F)(F)F)cc1)C2,76*,-3
COc1ccc2c(c1)C(c1ccc3c(c1)OCO3)CC(=O)O2 (stereo unspecified),33,-1
COc1ccc(CCC(=O)N2CCCC(C)(C(=O)NCc3ccc(F)cc3)C2)cc1 (stereo unspecified),3,-2
CCOc1ccc(-c2nc3s/c(=C\c4ccccc4F)c(=O)n3n2)cc1,2,5
O=C(NC(Nc1cccc([N+](=O)[O-])c1)C(Cl)(Cl)Cl)c1cccc(Cl)c1 (stereo unspecified),86*,-1
CCN(CC)CCCNC(=O)CC1CCN(C(=O)c2ccc(C)cc2)CC1,6,-2
COc1ccccc1NC(=O)c1cc2c(n1C)CCN(Cc1cccc(C)c1)C2,63*,-4
O=C(NC(NCC1CCCO1)C(Cl)(Cl)Cl)c1ccco1 (stereo unspecified),-1,97*
Cc1ccnc(NC(=O)C2c3ccccc3C(=O)N3CCc4ccccc4C23)c1 (stereo unspecified),31,-2
O=C(Nc1cccc2ccc(-n3ccnc3)nc12)c1ccccc1Cl,62*,1
CC(=O)N1c2c(cc(Br)cc2S(=O)(=O)N2CCc3ccccc32)CC1C (stereo unspecified),20,1
CCc1ccc(CNC(=O)C(=O)Nc2ccccc2F)cc1,-4,70*
CCCC(=O)N1CCCC(c2ccnc(-c3ccc(F)cc3)n2)C1 (stereo unspecified),2,-6
Cc1nn(C)cc1C1CC(C(F)(F)F)n2nccc2N1 (stereo unspecified),-4,x
SMILES,mHTT-CaM PPI inh,Pf apPOL block
Oc1ccc(Cl)cc1C1=NNC(c2ccccc2F)C1 (stereo unspecified),54*,-6
COc1ccccc1Nc1nc(-c2ccccn2)cs1,97*,-7
COc1ccc(Br)cc1C=CC(=O)Nc1ccc(F)cc1F,x,-2
Cn1nc(COc2ccc(F)cc2)c2c1CCN(C(=O)Nc1ccc(F)c(Cl)c1)C2,55*,-2
CC(=O)N1CCN=C1SCc1ccc([N+](=O)[O-])cc1,-1,9
Cc1ccnc(N2CCCC(C(=O)NCCCN3CCN(C)CC3)C2)n1 (stereo unspecified),-5,-10
Cc1nc2c(o1)NC(N)=C(C#N)C21CCCCC1,-3,x
Cc1ccnc(N2CCC(C(=O)N3CCN(c4cccc(C(F)(F)F)c4)CC3)CC2)n1,6,-2
Cc1ccc(C(=O)N2CCc3cn(C)c4cccc(c34)C2)cc1C,79*,-3
Cc1ccc(Nc2cc(C)c(O)c(C)c2)cc1,84*,-5
CCC(=O)N1CCc2sc(S(=O)(=O)Nc3ccc(F)cc3)cc2C1,51*,-6
S=C(NCCc1ccccc1)NN=Cc1c(-c2ccc(Cl)cc2)[nH]c2ccccc12,x,-12
CCOc1ccc(NC(=O)CSc2nc3[nH]ncc3c(=O)n2-c2ccc(Cl)cc2)cc1,18,1
COc1ccc(CN2CCc3nc(N4CCN(c5ncccn5)CC4)ncc3C2)cc1,100*,-4
